Laboratory results published in PubChem BioAssay (NCI).
About 83,000 compounds went through this panel and 20% of them were active in at least one assay; those are over-represented in the sample as a whole.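 A percent growth of 40 corresponds to 60% growth inhibition; 0 means no net growth; -100 means all cells died. Active threshold: below 10.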 Activity calls are given as the source filed them.

How the values were obtained:
Assay in all cases: NCI-60 one-dose screen, 48 h (100 = growth as untreated, 0 = no growth, -100 = all killed)
Details in all cases: 10 µM unless noted
NCI-H23 lung = tested on: NCI-H23 lung
NCI-H226 lung = tested on: NCI-H226 lung
NCI-H322M lung = tested on: NCI-H322M lung
HOP-62 NSCLC = tested on: HOP-62 NSCLC
NCI-H460 lung = tested on: NCI-H460 lung
NCI-H522 lung = tested on: NCI-H522 lung
A549/ATCC NSCLC = tested on: A549/ATCC NSCLC
786-0 renal = tested on: 786-0 renal
COLO 205 colon = tested on: COLO 205 colon
HOP-92 NSCLC = tested on: HOP-92 NSCLC

Measured: growth

CCCn1c(N)c(C(N)=O)sc1=S
inactive: NCI-H23 lung 105% | NCI-H226 lung 103% | NCI-H322M lung 101% | HOP-62 NSCLC 98.9% | NCI-H460 lung 114% | NCI-H522 lung 94.5% | A549/ATCC NSCLC 112% | 786-0 renal 103% | COLO 205 colon 118%

O=C(O)c1ccc(-n2cc(/C=N/Nc3ccc(Cl)cc3Cl)c(-c3ccccc3)n2)cc1
inactive: NCI-H23 lung 84.5% | NCI-H226 lung 88.6% | NCI-H322M lung 103% | HOP-62 NSCLC 92.2% | NCI-H460 lung 102% | NCI-H522 lung 78% | A549/ATCC NSCLC 97.1% | 786-0 renal 97.5% | COLO 205 colon 96.7%

CCSc1nc(Cl)c(C#N)c(-c2ccc(F)cc2)n1
inactive: NCI-H23 lung 95.6% | NCI-H226 lung 94.3% | NCI-H322M lung 92% | HOP-62 NSCLC 106% | NCI-H460 lung 103% | NCI-H522 lung 92.8% | A549/ATCC NSCLC 87.3% | 786-0 renal 98.9% | COLO 205 colon 106%

Cn1c2c(c3ccc(-c4ccn[nH]4)cc3c1=O)C(=O)c1ccccc1-2
active: NCI-H226 lung 0.642% | NCI-H460 lung 1.75% | A549/ATCC NSCLC 8.44%
inactive: NCI-H23 lung 25.3% | NCI-H322M lung 87.3% | HOP-62 NSCLC 17.2% | NCI-H522 lung 48.8% | 786-0 renal 12.3% | COLO 205 colon 53.8%

NC(=O)CN1C(=O)c2ccccc2C1=O
inactive: NCI-H23 lung 98.8% | NCI-H226 lung 101% | NCI-H322M lung 99.1% | HOP-62 NSCLC 101% | NCI-H460 lung 106% | NCI-H522 lung 88.3% | A549/ATCC NSCLC 103% | 786-0 renal 102% | COLO 205 colon 110%

CC1(C)[C@@H](O)CC[C@]2(C)[C@H]3CC[C@@H]4[C@H]5[C@H](c6cn(-c7ccccc7)nn6)CC[C@]5(CO)CC[C@@]4(C)[C@]3(C)CC[C@@H]12
inactive: NCI-H23 lung 92.1% | NCI-H226 lung 80.9% | NCI-H322M lung 79.7% | HOP-62 NSCLC 93.9% | NCI-H460 lung 78.4% | NCI-H522 lung 69.4% | A549/ATCC NSCLC 74.5% | 786-0 renal 91.7% | COLO 205 colon 95.2%

COc1ccc2[nH]c(=O)c(/C=C/C(=O)/C=C/c3ccc(O)c(OC)c3)cc2c1
inactive: NCI-H226 lung 36.8% | NCI-H322M lung 78.8% | HOP-62 NSCLC 85% | NCI-H460 lung 20.1% | NCI-H522 lung 29% | A549/ATCC NSCLC 22.6% | COLO 205 colon 29.6%
active: NCI-H23 lung 5.43% | 786-0 renal -42.7%

c1ccc(Sc2ncccn2)nc1
inactive: NCI-H23 lung 93% | NCI-H226 lung 92.2% | NCI-H322M lung 111% | HOP-62 NSCLC 100% | NCI-H460 lung 103% | NCI-H522 lung 91.6% | A549/ATCC NSCLC 103% | 786-0 renal 103% | COLO 205 colon 116%

COc1ccc(/C=C/C(=O)Nc2ncnc3nc[nH]c23)cc1
inactive: NCI-H23 lung 97.7% | NCI-H226 lung 104% | NCI-H322M lung 101% | HOP-62 NSCLC 109% | NCI-H460 lung 99.2% | NCI-H522 lung 81.1% | A549/ATCC NSCLC 92.9% | 786-0 renal 95.6% | COLO 205 colon 115%

O=C(Nc1nc2ccc(C(F)(F)F)cc2s1)c1cc(Cl)ccc1O
active: NCI-H23 lung -12% | NCI-H226 lung 5.73% | HOP-62 NSCLC 4.72% | NCI-H460 lung 4.41% | NCI-H522 lung -15.1% | 786-0 renal 9.95% | COLO 205 colon -57.3%
inactive: NCI-H322M lung 10.6% | A549/ATCC NSCLC 11.3%

COc1ccccc1C(=O)/C=C/c1cc2cccc(OC)c2[nH]c1=O
inactive: A549/ATCC NSCLC 21.4%
active: NCI-H23 lung -16.4% | NCI-H226 lung -22.1% | NCI-H322M lung 8.09% | HOP-62 NSCLC -8.85% | NCI-H460 lung -27.5% | NCI-H522 lung -72.7% | 786-0 renal 9.27% | COLO 205 colon -49.7%

O=C(Nc1ccc(N=Cc2ccccc2O)cc1)NC1C=c2ccccc2=CC1 (stereo not given)
inactive: NCI-H226 lung 87.8% | NCI-H322M lung 98.6% | HOP-62 NSCLC 101% | NCI-H460 lung 108% | HOP-92 NSCLC 109% | NCI-H522 lung 93.3% | A549/ATCC NSCLC 87.9% | 786-0 renal 98.2% | COLO 205 colon 117%

O=C(Nc1cccc(-c2cccc(F)c2)c1)C1CCN(Cc2cccc3cccnc23)CC1
active: COLO 205 colon -81%
inactive: NCI-H226 lung 71.5% | NCI-H322M lung 78.2% | HOP-62 NSCLC 63.8% | NCI-H460 lung 37% | HOP-92 NSCLC 44.2% | NCI-H522 lung 47.3% | A549/ATCC NSCLC 71.9% | 786-0 renal 47.5%

O=CN1N=C(c2ccc(Cl)cc2)CC1c1cccc(Nc2ccnc3cc(C(F)(F)F)ccc23)c1 (stereo not given)
inactive: NCI-H226 lung 61.9% | NCI-H322M lung 82.4% | HOP-62 NSCLC 67.1% | NCI-H460 lung 57.9% | HOP-92 NSCLC 66.3% | NCI-H522 lung 57% | A549/ATCC NSCLC 61.4% | 786-0 renal 81.5% | COLO 205 colon 60.1%

COc1ccc(-c2[nH]c3ccccc3c2C=C(C#N)C#N)cc1
active: NCI-H460 lung 6.67% | HOP-92 NSCLC -17.2% | NCI-H522 lung -48.5% | A549/ATCC NSCLC 5.94% | COLO 205 colon -8.28%
inactive: NCI-H226 lung 25.8% | NCI-H322M lung 52.1% | HOP-62 NSCLC 32.2% | 786-0 renal 14.9%

COc1cc(C2=NN(C(C)=O)C(c3cccc(Nc4ccnc5cc(C(F)(F)F)ccc45)c3)C2)cc(OC)c1OC (stereo not given)
inactive: NCI-H226 lung 66.5% | NCI-H322M lung 68.3% | HOP-62 NSCLC 63.9% | NCI-H460 lung 57.6% | HOP-92 NSCLC 25.3% | NCI-H522 lung 55.7% | A549/ATCC NSCLC 53.1% | 786-0 renal 58.8% | COLO 205 colon 50.3%

COc1cc2nc3c(=O)n(-c4ccc(C#N)cc4)cnn3c(=O)c2cc1OC
inactive: NCI-H226 lung 95.1% | NCI-H322M lung 93.3% | HOP-62 NSCLC 102% | NCI-H460 lung 104% | HOP-92 NSCLC 103% | NCI-H522 lung 82.1% | A549/ATCC NSCLC 106% | 786-0 renal 103% | COLO 205 colon 94.3%

C#CCN(CCCOc1ccc(Cl)cc1Cl)CCCSC(=O)CCCCCN1/C(=C\C=C2/CCCC(/C=C/C3=[N+](CCCCCC(=O)[O-])c4ccccc4C3(C)C)=C2Cl)C(C)(C)c2ccccc21
active: NCI-H226 lung -10.9% | NCI-H522 lung -10.3%
inactive: NCI-H322M lung 83.7% | HOP-62 NSCLC 30.7% | NCI-H460 lung 11.8% | HOP-92 NSCLC 13.7% | A549/ATCC NSCLC 66% | 786-0 renal 25.4% | COLO 205 colon 32.8%

CCCCCCCc1n(Cc2ccc3ccccc3c2)c2ccccc2[n+]1Cc1ccc2ccccc2c1
active: NCI-H226 lung -70.8% | NCI-H322M lung -86% | HOP-62 NSCLC -70.6% | NCI-H460 lung -73% | HOP-92 NSCLC -84.4% | NCI-H522 lung -81.1% | A549/ATCC NSCLC -77.5% | 786-0 renal -65.1% | COLO 205 colon -75.8%

COc1cccc2c1-c1ccccc1C2=O
active: NCI-H460 lung 7.57% | NCI-H522 lung -13.7%
inactive: NCI-H226 lung 84.1% | NCI-H322M lung 44.5% | HOP-62 NSCLC 37.4% | HOP-92 NSCLC 74% | A549/ATCC NSCLC 23.3% | 786-0 renal 23.9% | COLO 205 colon 11.6%
